In one experiment the target is DNAJC8. The experiment in a line: pooled miR-30 sensor sort-seq; sequence = guide strand. Particulars: shRNA.
For the sequence TTGTCGTTTCCTTTCATGCATC, the sensor-assay potency score (higher = more potent) is -1.33.
The same measure, in the same setting: then TTTATATACAGCTTGTTTGAAC, with -0.768.
With TTTCTAACCATCACAATTCAGT, the sensor-assay potency score (higher = more potent) was -0.77.
On the same count and under the same terms, then TTTCTTGAGCTTCAATCTCTTC, with -0.98.
TGTAACTTCAGGATCTATCTGA yielded a sensor-assay potency score (higher = more potent) of 0.809.
On the same count and under the same terms, then TTTTTCTTGAGCTTCAATCTCT, with 0.129.
TTGTCTGTTTATATACAGCTTG displayed a sensor-assay potency score (higher = more potent) of -0.738.

A further experiment concerns the target DNAL4. The experiment is described as above. As to conditions: shRNA.
As for TCGTGGGTGATCTCAAACCCAA, the sensor-assay potency score (higher = more potent) was -1.47.
Still for that read-out and setting: next, TCTCTTTGATCATCTTGGCGGC: -0.315; TTGTCTCTTTGATCATCTTGGC: -0.232.
The sequence TCTTTGATCATCTTGGCGGCGC returned a sensor-assay potency score (higher = more potent) of -0.0929.
Still for that read-out and setting: next, ATTGTCTCTTTGATCATCTTGG: 0.417; TTGTTGTTGGAGAATTTCTCAC: -0.596; TCTGCAGTCGCTTATAATCAGC: -1.4.
TAGAGGAGGTTCTTCACCTCGT: the sensor-assay potency score (higher = more potent) came to 0.0799.
On the same count and under the same terms, then ACTTCTTGTCCATTGTCTCTTT, with -0.545; and ATAATCAGCCTCATCTTTCTTC, with 0.738.
The same measure, in the same setting: next, TATATAAATAAGACCGCTGTGT: -0.264.

A further experiment concerns the target DNASE2B. The experiment is described as above. Particulars: shRNA.
Sequence TAGGTCTCCAATACATGTCCAG registered a sensor-assay potency score (higher = more potent) of -0.704.
On the same count and under the same terms, next, TTGAACTCTGTTCCACAGCAGT: -0.963; TTGTATATTAGATAGGCTGTGT: 0.0611.
ATAATCATAGCCTTCTTCCGGA gave a sensor-assay potency score (higher = more potent) of 0.631.
For TAACAAGTGTGTCTTCAGCCGT, the sensor-assay potency score (higher = more potent) is -0.785.
TATAGCTGTTGTAATGTCCTTC returned a sensor-assay potency score (higher = more potent) of 0.757.
The same measure, in the same setting: next, TTTTATATTGTAGACATGGTAA: -1.07; TTCTGTTAACAAGTGTGTCTTC: -0.13.
For TTGGTGTGTCCATACTTTCTGC, the sensor-assay potency score (higher = more potent) is -0.698.
The same measure, in the same setting: next, TCTAGTTGTAGAGTCTAGGTAC: 0.705.
Sequence TACTCTTAGAGGCATATGCTTC returned a sensor-assay potency score (higher = more potent) of -0.938.
Regarding TTTAATTGCTTTTATATTGTAG, the sensor-assay potency score (higher = more potent) is -0.233.

The next experiment has as its target DNMT3L. Described as above. As to conditions: shRNA.
The sequence TATATTTCGCTGGTTAGCCTTG had a sensor-assay potency score (higher = more potent) of -0.491.
In the case of TTGAAATATTCTCTTAGGGGGA, the sensor-assay potency score (higher = more potent) was -0.387.
TGGAACTGGAACAGGTACCAGC registered a sensor-assay potency score (higher = more potent) of -1.35.
For AATACTTGAAATATTCTCTTAG, the sensor-assay potency score (higher = more potent) stood at 0.0137.
Regarding ATGTCTTCTATATTTCGCTGGT, the sensor-assay potency score (higher = more potent) was -0.668.
Regarding TTCTGTTGAAAAATACTTGAAA, the sensor-assay potency score (higher = more potent) was -0.77.
Sequence TGTGACATCAACCACATGCTTC returned a sensor-assay potency score (higher = more potent) of -0.297.
As for AACTGGAACAGGTACCAGCTGG, the sensor-assay potency score (higher = more potent) is -0.764.
Still for that read-out and setting: next, TTGGTACCCGTCATCGTCGTAC: -0.554; TGAACCTGGAGACTTCCGCAGC: -0.928.

Source of the values: the OligoGym collection.
Also: reference of the scale not given here.
